# High-throughput results from PubChem BioAssay.
# DAX1 inh-1 = inhibitors of human orphan nuclear receptor DAX1 (NR0B1); P51843; HEK293 Gal4-DAX1 luciferase reporter, luminescence; inhibition, % at 6.75 µM; hit rate 0.99% among 340,000; AID 504766;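 active = inhibition above the mean over all tested compounds plus 3 SD, cut at about 4.2% in these data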;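 note: 0% = DAX1-transfected cells with DMSO and 100% = empty-vector control cells with DMSO; inhibition shows as a rise in luminescence from relieved DAX1 repression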
# ssDAF12 agonist = S. stercoralis DAF-12 activation, primary screen; HEK293 ssDAF-12/GRIP1 lit1-tk-luc reporter, luminescence; % of 3 µM dafachronic acid response; hit rate 1% among 370,000; AID 652126; activation, % at 6.8 µM;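 active = activation above the mean over all tested compounds plus 3 SD, cut at about 0.9% in these data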;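 note: 0% = DMSO-only wells and 100% = 3 µM delta7-dafachronic acid wells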
# hcDAF-12 act = H. contortus DAF-12 activation, primary screen; HEK293 hcDAF-12 lit1-tk-luc reporter, luminescence; 0% DMSO, 100% Δ7-dafachronic acid; activation, % at 6.8 µM; hit rate 1.4% among 370,000;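 active = activation above the mean of all tested compounds plus 3 SD, cut at about 5.5% in these data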;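 note: 100% = response to 3 µM Δ7-dafachronic acid high control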
# DAX1 inh-2 = inhibitors of DAX1 repression of SF-1 activated StAR promoter. HEK293T StAR-luciferase reporter, SF-1/DAX-1 repression relief. inhibition, % at 6.8 µM. hit rate 1.1% among 370,000;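 active = inhibition above the mean over all tested compounds plus 3 SD, cut at about 3.6% in these data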;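 note: 0% = DAX-1 cells with DMSO and 100% = cells lacking DAX-1 with DMSO; higher inhibition means more luminescence from relief of DAX-1 repression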
# hgDAF12 agonist = activates the H. glycines DAF-12 receptor ligand-binding domain. HEK293 GAL4-hgDAF12 UAS-luciferase reporter, agonist luminescence; normalized to butyrate control. activation, % at 6.8 µM. hit rate 1.8% among 370,000. AID 687014;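 active = activation above a cutoff set at the mean of all screened compounds plus 3 SD, cut at about 10% in these data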;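 note: 0% = DMSO wells and 100% = sodium butyrate wells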
# hgDAF12 conf = confirmation of H. glycines DAF-12 agonists. shares compounds with hgDAF12 agonist. HEK293 GAL4-hgDAF12 luciferase reporter, agonist mode; percent of butyrate response. activation, % at 6.8 µM. hit rate 80% among 3,300. AID 743050;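 active = mean activation over triplicate wells above the hit cutoff derived from the earlier primary screen, cut at about 11% in these data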;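 note: 0% = DMSO low control and 100% = 2 mM sodium butyrate high control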
# LXR ag 2 = activates human LXR-beta, counter-screen for DAF-12 agonists; activation, % at 6.8 µM; AID 743051; 3,300 tested, under 10 active; shares compounds with hgDAF12 agonist; HEK293 Gal4-LXR luciferase reporter, 24 h;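 active = mean activation of the triplicate above a set limit carried over from the primary screen, none filed active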
# Target sequence (P55055 whole entry, looked up, the tested form may be a part): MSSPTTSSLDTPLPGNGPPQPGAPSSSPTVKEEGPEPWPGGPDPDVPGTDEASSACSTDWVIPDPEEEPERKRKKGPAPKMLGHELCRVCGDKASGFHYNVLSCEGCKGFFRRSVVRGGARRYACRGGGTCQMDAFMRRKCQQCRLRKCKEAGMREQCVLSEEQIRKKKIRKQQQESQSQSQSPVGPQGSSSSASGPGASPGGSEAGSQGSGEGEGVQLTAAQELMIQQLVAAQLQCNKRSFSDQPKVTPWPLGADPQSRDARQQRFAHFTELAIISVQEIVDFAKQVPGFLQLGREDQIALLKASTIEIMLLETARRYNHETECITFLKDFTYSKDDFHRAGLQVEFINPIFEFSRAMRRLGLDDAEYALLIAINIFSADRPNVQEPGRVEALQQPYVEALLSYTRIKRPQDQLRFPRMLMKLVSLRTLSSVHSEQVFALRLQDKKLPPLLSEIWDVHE
# * marks the source's active call; other numbers are inactive results; / = no result given. Only some compounds are listed: those with a hit (about 4.1% of all), similar ones and a draw of the others.
SMILES,DAX1 inh-1,ssDAF12 agonist,hcDAF-12 act,DAX1 inh-2,hgDAF12 agonist,hgDAF12 conf,LXR ag 2
CCCCNC(=O)c1cc(-c2ccc(OC)cc2)on1,2,0,1,2,17*,16*,1
CC(C)(C)n1cnc2cc(NCc3ccc(Br)cc3)ccc21,4.2*,0,3,1,17*,13*,1
Cc1ccc(Cn2cc(CN(C(C)(C)C)S(=O)(=O)c3ccccc3Br)nn2)cc1,/,-1,2,-1,5,/,/
O=C(NC1CCCCC1)N1CCC(n2c(=O)[nH]c3ccccc32)CC1,2,-1,-2,-1,0,/,/
CCC1(C(N)=O)CC2C=CC1C2 (configuration not stated),2,1,0,1,3,/,/
COc1ccccc1CNc1cc(C)ccn1,2,-1,0,0,-2,/,/
COc1ccc2c(c1)CC/C2=N\OC(=O)c1cccc(C)c1,2,0,2,2,14*,17*,1
Cc1ccc(S(=O)(=O)N2CCCCC2)cc1NC(=O)COC(=O)c1c(F)cccc1F,0,0,-1,0,2,/,/
COC(=O)c1ccc(COn2nnc3ccccc32)cc1,0,0,4,3,17*,14*,1
CCCNC(=O)Cn1c2ccccc2c2nc(=O)cc(C)n21,0,1,5,1,0,/,/
Cc1ccccc1Nc1nnc(SCC2CCCCO2)s1 (configuration not stated),1,0,2,4.2*,15*,17*,1
C/C(=N\Nc1nccnc1Cl)c1ccc([N+](=O)[O-])cc1,1,1,4,2,15*,2,0
CCN1CCN(CCn2c(=S)[nH]c3ccccc3c2=O)CC1,0,-1,-2,0,1,/,/
CCOC(=O)C1CSCCS(=O)(=O)N1Cc1ccc(C)cc1 (configuration not stated),/,-1,0,1,-2,/,/
CC(C)NC(=O)CCn1nnc(-c2cccs2)n1,/,-1,-4,0,0,/,/
CC1CCN(CC(=O)c2cccs2)CC1,-1,0,1,0,10,/,/
CCCCN1C(=O)/C(=C/C=C2\SCCN2C)SC1=S,3,0,0,3,14*,10,1
Cc1csc(SC(C)C(=O)Nc2ccc(S(=O)(=O)N3CCCC3)cc2)n1 (configuration not stated),-1,-1,-1,2,4,/,/
CCN(CC)c1ccc(/C=N/NC(=O)c2ccco2)cc1,-2,0,5,1,17*,21*,1
CCc1ccc2c(c1)[C@H]1OCC[C@H]1[C@@H](c1cccs1)N2,-1,0,4,-2,14*,11*,0
CCn1c(SC)nnc1C1CCN(CC(=O)Nc2ccccc2N2CCOCC2)CC1,0,-1,-2,0,1,/,/
CCCCOCCCNC(=O)C[C@H]1C[C@@]2(C(=O)OC)C(=C[C@H](COCc3ccccc3)O[C@@H]2C)N(CCc2ccc(OC)c(OC)c2)C1=O,/,-2,-4,0,-3,/,/
CN(C(=O)CSc1ncnc2c(-c3cccs3)nsc12)C1CCCCC1,/,0,3,0,4,/,/
CC(C)(C)OC(=O)N1Cc2cc3ccccc3nc2C1,1,0,3,3.6*,16*,13*,1
CC(C)Cc1ccc(/C=C/C(=O)N2CCCCC2)cc1,3,0,3,4.5*,16*,14*,0
SMILES,DAX1 inh-1,ssDAF12 agonist,hcDAF-12 act,DAX1 inh-2,hgDAF12 agonist,hgDAF12 conf,LXR ag 2
COc1ccc(C2CC(=O)C(c3ccc(F)cc3)=CN2Cc2ccccc2)cc1 (configuration not stated),/,-1,-3,-1,0,/,/
COCCNC(=O)c1ccc2c3n(nc2c1)-c1ccc(Cl)cc1CO3,2,-1,3,1,7,/,/
COc1ccccc1/C=C/c1nc(C#N)c(N(C)C)o1,4,0,5.8*,1,15*,14*,1
Cc1ccc2nc(-c3ccc(NC(=O)CSc4nnc(Cc5cccs5)n4C)cc3)sc2c1,/,0,4,2,13*,16*,1
Cc1cc(C(=O)NC2=NCCS2)cs1,0,0,5,3,17*,15*,1
C/C(=N\Nc1nccnc1Cl)c1ccc(Br)cc1,1,0,5.8*,2,17*,6,0
O=C(Nc1cnc2ccccn2c1=O)c1ccc(Cl)cc1Cl,0,0,5,4.4*,16*,5,0
O=C(O)CCC(=O)N1CCN(c2ccc(C(=O)c3ccc(F)cc3)cc2)CC1,-1,-1,-1,-1,3,/,/
N#CC1CC(c2ccccc2)Nc2cc(Cl)ccc2N1 (configuration not stated),-2,1,6.0*,0,20*,13*,0
CCOc1ccc(NC(=O)[C@@H]2CCC(=O)N2C2OC(=O)c3ccccc32)cc1 (some centres not stated),1,-1,0,1,1,/,/
Cc1ccc2nc(-c3ccc(NC(=O)CSc4nnc(-c5cccc(Cl)c5)n4Cc4ccco4)cc3)sc2c1,/,0,6.3*,1,21*,17*,1
COc1cc(/C=N/OCC(=O)Nc2cc(C)cc(C)c2)ccc1OCc1ccc(Cl)cc1,-1,-1,5,1,16*,10,1
COC(=O)c1ccc2cc(C)cc(C)c2n1,/,0,-1,0,-1,/,/
Cc1cc(C)nc(N/N=C/c2sccc2C)n1,1,-1,0,2,5,/,/
CC(/C=C/c1ccccc1F)=N\NC(=O)c1ccccc1,3,0,2,3,14*,10,0
COCCCn1cnc2oc3nc4ccccc4nc3c2c1=O,1,0,6,3,15*,19*,1
O=C(c1ccc(Cl)c(Cl)c1)c1cnc(Nc2ccccc2)s1,-1,-1,0,-1,2,/,/
CCCC(=O)Nc1ccc(NC(=O)c2ccccn2)cn1,2,1.2*,3,2,13*,9,0
COCC(C)NC(=O)c1cc(-c2cccc(OC)c2)on1 (configuration not stated),4,-1,1,3,5,/,/
CC1(C(=O)NS(=O)(=O)c2ccc(F)cc2F)CCN1C(=O)C1(c2ccc(Cl)cc2)CC1 (configuration not stated),/,-1,1,1,3,/,/
CCOC(=O)/C=C/c1cccc(C)c1O,/,0,1,4.5*,14*,12*,0
CN(C)c1ccc(N=Nc2ccc(C(=O)O)cc2)cc1,-5,0,5,2,9,/,/
O=S(=O)(Nc1cccc(S(=O)(=O)N2CCCCC2)c1)c1ccc(Cl)s1,0,-1,0,-1,0,/,/
